Experimental data: PMC7862700, “An all-to-all approach to the identification of sequence-specific readers for epigenetic DNA modifications on cytosine”

What was measured:
Test in all cases: DAPPL (digital affinity profiling via proximity ligation, sequencing); 10 mM Tris-HCl pH 7.5, 50 mM NaCl, 1 mM DTT, 4% glycerol, room temperature, 30 min; GST-TFs on glutathione beads, 16-mer random dsDNA library, 0.1% formaldehyde crosslink after washing; high values mean tight binding
FLI1 = target: T1, FLI1 (Homo sapiens, UniProt Q01543 1-452); settings: protein: recombinant; tags: N-terminal GST; dsDNA, one strand shown
T1 sequence: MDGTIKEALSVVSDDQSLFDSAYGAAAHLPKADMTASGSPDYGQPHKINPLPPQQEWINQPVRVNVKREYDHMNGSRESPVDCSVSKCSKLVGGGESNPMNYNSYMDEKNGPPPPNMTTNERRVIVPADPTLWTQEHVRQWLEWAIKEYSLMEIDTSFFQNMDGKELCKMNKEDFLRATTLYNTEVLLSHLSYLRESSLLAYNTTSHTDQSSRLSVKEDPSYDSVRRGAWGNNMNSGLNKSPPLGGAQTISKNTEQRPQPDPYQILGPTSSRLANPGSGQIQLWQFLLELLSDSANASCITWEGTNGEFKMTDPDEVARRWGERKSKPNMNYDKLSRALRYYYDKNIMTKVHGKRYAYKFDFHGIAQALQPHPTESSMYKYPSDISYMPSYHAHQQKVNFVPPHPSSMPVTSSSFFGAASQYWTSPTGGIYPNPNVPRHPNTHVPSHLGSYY
How it was run: (§1)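 A tag-only sample was pooled with DNA-barcoded human transcription factors that had been expressed in yeast as GST fusions and captured on glutathione beads. The pools were incubated for 30 min at room temperature with 200 nmole of a random double-stranded 16-mer DNA library in Tris/NaCl/DTT/glycerol buffer, then washed, crosslinked with 0.1% formaldehyde, proximity-ligated (BsaI/T4 ligase, 1 h, 37 °C), PCR-amplified and sequenced on an Illumina NextSeq500. Binding signal is each hexamer's read frequency for a factor divided by its frequency for the tag-only sample.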

ELK1 = target: T2, ELK1 (Homo sapiens, UniProt P19419 1-428); settings: protein: recombinant; tags: N-terminal GST; dsDNA, one strand shown
T2 sequence: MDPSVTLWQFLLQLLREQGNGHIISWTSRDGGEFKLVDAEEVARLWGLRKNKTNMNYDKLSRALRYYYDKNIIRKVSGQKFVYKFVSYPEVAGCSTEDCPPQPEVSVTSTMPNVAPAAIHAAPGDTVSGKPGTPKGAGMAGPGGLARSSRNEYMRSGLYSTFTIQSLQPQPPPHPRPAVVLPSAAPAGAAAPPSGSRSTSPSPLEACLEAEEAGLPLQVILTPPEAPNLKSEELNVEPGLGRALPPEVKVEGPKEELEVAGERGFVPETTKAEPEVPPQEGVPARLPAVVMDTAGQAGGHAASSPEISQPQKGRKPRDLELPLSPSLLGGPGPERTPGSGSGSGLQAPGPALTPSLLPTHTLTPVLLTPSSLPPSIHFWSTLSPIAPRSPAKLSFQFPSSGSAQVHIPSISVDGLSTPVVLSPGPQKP
How it was run: as §1

GABPA = target: T3, GABPA (Homo sapiens, UniProt Q06546 1-454); settings: protein: recombinant; tags: N-terminal GST; dsDNA, one strand shown
T3 sequence: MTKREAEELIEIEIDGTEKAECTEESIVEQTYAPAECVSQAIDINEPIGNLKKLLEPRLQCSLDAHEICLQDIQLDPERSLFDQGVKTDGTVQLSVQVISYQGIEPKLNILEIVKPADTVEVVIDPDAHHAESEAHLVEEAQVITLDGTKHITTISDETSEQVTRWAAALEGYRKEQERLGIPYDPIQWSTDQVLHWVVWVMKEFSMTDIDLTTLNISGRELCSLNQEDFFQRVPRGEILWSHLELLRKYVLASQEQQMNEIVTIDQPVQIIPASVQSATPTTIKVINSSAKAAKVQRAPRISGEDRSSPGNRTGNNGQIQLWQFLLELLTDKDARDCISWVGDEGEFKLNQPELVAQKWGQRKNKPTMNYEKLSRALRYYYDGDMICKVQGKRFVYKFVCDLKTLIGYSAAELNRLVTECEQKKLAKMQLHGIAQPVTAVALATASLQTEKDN
How it was run: as §1

ERG = target: T4, ERG (Homo sapiens, UniProt P11308 1-479); settings: protein: recombinant; tags: N-terminal GST; dsDNA, one strand shown
T4 sequence: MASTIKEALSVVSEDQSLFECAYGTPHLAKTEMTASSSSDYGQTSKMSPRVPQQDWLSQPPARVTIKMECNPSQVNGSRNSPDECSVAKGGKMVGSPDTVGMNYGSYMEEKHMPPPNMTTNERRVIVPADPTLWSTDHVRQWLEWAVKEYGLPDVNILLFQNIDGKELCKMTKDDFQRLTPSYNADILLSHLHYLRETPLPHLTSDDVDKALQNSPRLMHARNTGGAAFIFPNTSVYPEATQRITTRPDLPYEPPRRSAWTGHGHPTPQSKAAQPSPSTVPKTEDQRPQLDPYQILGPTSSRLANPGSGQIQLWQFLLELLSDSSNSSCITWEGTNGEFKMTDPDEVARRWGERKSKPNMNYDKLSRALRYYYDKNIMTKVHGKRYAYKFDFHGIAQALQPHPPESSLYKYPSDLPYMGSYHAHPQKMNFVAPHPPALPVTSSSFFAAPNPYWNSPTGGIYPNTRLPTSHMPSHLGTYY
How it was run: as §1

ELF1 = ELF1 (Homo sapiens, UniProt P32519 1-619); settings: protein: recombinant; tags: N-terminal GST; dsDNA, one strand shown
Chain of ELF1 (P32519 whole entry): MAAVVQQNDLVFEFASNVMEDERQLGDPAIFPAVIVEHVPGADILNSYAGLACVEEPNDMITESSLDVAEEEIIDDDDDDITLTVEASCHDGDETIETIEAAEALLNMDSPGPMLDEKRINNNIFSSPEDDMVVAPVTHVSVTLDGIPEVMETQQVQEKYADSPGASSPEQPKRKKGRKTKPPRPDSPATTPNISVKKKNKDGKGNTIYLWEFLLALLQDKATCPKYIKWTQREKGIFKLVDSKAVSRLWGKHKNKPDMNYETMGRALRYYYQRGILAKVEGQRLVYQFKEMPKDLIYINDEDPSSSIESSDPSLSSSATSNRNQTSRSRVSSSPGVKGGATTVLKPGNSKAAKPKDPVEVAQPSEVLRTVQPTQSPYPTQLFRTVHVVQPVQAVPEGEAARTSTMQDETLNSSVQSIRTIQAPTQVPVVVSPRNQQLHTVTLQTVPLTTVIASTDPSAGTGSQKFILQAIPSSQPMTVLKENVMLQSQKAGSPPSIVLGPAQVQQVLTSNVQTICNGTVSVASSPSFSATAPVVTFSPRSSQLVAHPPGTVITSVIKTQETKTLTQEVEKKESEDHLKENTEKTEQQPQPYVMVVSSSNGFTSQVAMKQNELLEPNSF
How it was run: as §1

EHF = target: T5, EHF (Homo sapiens, UniProt Q9NZC4 1-300); settings: protein: recombinant; tags: N-terminal GST; dsDNA, one strand shown
T5 sequence: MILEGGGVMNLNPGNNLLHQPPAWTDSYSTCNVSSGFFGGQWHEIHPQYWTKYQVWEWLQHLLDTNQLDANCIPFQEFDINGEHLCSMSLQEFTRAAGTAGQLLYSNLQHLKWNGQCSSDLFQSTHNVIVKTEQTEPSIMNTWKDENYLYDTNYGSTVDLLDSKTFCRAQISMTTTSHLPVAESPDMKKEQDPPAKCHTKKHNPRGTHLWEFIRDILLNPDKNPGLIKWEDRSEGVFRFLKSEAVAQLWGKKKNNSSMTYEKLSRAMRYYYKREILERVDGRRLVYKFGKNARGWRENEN
How it was run: as §1

SPI1 = SPI1 (Homo sapiens, UniProt P17947 1-270); settings: protein: recombinant; tags: N-terminal GST; dsDNA, one strand shown
How it was run: as §1

SPIB = SPIB (Homo sapiens, UniProt Q01892 1-262); settings: protein: recombinant; tags: N-terminal GST; dsDNA, one strand shown
Chain of SPIB (Q01892 whole entry): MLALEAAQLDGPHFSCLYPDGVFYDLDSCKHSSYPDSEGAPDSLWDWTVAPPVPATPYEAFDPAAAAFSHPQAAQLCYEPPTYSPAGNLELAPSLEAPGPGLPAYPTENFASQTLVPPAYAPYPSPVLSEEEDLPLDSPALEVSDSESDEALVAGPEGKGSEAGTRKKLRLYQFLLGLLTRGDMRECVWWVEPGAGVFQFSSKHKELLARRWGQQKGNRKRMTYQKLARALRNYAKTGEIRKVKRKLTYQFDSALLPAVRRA
How it was run: as §1

ELK3 = target: T6, ELK3 (Homo sapiens, UniProt P41970 1-407); settings: protein: recombinant; tags: N-terminal GST; dsDNA, one strand shown
T6 sequence: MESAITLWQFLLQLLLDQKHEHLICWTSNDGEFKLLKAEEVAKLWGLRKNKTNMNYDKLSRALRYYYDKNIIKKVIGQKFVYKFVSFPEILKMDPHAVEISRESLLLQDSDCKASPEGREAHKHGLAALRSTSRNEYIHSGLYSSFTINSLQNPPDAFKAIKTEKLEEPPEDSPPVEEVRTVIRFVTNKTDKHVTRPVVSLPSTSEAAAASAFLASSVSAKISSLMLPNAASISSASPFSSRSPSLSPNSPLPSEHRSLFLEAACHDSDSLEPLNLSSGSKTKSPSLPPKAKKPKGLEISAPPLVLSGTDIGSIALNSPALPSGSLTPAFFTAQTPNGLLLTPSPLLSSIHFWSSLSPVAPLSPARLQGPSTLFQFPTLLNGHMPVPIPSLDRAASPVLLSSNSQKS
How it was run: as §1

FEV = target: T7, FEV (Homo sapiens, UniProt Q99581 1-238); settings: protein: recombinant; tags: N-terminal GST; dsDNA, one strand shown
T7 sequence: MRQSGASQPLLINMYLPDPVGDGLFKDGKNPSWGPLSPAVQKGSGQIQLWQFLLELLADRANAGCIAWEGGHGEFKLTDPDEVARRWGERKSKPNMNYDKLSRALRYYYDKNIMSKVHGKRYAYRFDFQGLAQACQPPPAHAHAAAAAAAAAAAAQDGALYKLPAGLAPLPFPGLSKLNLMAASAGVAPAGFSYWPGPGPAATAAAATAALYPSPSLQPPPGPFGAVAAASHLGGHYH
How it was run: as §1

ETV5 = ETV5 (Homo sapiens, UniProt P41161 1-510); settings: protein: recombinant; tags: N-terminal GST; dsDNA, one strand shown
Chain of ETV5 (P41161 whole entry): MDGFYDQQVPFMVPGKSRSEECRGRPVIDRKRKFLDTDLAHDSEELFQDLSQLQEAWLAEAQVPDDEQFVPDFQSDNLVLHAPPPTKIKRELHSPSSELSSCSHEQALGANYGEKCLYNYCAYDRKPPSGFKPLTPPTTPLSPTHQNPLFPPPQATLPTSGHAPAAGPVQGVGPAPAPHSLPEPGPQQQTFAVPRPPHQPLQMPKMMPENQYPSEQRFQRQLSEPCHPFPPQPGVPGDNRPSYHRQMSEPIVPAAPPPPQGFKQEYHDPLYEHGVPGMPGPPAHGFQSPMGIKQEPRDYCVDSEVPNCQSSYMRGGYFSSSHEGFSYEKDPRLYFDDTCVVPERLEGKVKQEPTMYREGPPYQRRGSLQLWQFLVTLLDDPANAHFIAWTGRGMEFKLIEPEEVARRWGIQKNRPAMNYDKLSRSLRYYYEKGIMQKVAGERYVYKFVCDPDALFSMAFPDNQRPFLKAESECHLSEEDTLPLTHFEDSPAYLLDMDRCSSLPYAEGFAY
How it was run: as §1

HSF1 = HSF1 (Homo sapiens, UniProt Q00613 1-529); settings: protein: recombinant; tags: N-terminal GST; chain copies: 3; dsDNA, one strand shown
Chain of HSF1 (Q00613 whole entry): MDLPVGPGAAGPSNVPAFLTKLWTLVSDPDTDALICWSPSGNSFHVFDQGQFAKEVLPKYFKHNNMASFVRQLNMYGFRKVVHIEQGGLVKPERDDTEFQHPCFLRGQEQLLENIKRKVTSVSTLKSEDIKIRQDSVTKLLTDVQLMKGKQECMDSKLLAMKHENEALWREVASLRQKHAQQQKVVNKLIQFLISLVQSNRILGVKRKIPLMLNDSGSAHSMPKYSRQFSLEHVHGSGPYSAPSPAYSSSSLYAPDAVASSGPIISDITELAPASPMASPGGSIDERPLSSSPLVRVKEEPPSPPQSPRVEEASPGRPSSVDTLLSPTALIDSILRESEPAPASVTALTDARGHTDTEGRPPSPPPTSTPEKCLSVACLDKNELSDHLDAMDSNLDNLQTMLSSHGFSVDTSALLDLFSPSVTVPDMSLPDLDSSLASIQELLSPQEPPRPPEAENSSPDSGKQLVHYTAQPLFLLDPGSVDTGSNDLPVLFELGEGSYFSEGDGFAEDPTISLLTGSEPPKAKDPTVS
How it was run: as §1

ELF4 = ELF4 (Homo sapiens, UniProt Q99607 1-663); settings: protein: recombinant; tags: N-terminal GST; dsDNA, one strand shown
Chain of ELF4 (Q99607 whole entry): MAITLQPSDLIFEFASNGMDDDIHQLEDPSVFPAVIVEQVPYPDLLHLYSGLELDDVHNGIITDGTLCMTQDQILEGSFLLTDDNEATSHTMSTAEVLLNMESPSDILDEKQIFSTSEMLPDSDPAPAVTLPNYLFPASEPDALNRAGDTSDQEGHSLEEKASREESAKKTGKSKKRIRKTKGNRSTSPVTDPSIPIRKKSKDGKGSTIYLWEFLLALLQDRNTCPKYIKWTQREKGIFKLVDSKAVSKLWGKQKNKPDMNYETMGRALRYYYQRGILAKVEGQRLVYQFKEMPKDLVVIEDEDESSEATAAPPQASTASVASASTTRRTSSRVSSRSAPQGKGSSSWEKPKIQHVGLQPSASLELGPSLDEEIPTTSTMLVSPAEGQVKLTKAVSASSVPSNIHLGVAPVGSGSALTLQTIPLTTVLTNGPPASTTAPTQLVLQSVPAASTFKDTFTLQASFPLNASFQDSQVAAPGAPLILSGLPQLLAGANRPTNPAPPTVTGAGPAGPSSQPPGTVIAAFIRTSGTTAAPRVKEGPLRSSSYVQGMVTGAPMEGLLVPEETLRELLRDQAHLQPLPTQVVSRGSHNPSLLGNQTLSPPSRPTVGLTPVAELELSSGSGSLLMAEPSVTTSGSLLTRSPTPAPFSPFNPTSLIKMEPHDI
How it was run: as §1

ELK4 = target: T8, ELK4 (Homo sapiens, UniProt P28324-2 1-405); settings: protein: recombinant; tags: N-terminal GST; dsDNA, one strand shown
T8 sequence: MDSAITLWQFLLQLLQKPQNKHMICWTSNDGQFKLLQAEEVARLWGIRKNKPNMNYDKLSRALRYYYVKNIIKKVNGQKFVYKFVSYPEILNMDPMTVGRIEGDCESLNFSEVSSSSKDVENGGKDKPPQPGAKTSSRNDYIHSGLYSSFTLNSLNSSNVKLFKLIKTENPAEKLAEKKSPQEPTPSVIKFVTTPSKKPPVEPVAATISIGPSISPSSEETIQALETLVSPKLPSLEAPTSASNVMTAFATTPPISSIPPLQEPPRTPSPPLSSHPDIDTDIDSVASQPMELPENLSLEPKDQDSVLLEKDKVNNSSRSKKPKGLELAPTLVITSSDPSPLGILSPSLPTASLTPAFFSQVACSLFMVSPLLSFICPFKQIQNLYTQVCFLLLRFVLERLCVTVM
How it was run: as §1

ETV2 = target: T9, ETV2 (Homo sapiens, UniProt O00321 1-342); settings: protein: recombinant; tags: N-terminal GST; dsDNA, one strand shown
T9 sequence: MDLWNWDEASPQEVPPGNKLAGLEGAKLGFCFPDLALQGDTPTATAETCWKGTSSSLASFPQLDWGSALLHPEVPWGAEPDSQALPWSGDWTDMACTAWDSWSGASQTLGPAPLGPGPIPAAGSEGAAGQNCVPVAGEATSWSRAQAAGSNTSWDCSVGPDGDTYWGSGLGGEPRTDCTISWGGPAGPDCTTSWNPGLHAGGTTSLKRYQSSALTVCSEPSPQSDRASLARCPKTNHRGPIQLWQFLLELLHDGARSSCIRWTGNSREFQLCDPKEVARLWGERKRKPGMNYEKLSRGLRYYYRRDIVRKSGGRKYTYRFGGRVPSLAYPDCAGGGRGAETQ
How it was run: as §1

ELF3 = target: T10, ELF3 (Homo sapiens, UniProt P78545 1-371); settings: protein: recombinant; tags: N-terminal GST; dsDNA, one strand shown
T10 sequence: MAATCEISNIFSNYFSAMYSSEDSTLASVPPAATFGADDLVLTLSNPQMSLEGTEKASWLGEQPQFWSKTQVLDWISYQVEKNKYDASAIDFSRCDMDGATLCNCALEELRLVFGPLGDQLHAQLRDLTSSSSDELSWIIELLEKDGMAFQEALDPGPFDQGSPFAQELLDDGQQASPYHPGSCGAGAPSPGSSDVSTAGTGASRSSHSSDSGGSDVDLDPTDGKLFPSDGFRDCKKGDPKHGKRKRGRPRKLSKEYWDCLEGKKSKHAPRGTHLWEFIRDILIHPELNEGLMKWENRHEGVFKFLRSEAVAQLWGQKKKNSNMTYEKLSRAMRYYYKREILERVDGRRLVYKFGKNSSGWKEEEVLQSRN
How it was run: as §1

CRX = CRX (Homo sapiens, UniProt O43186 1-299); settings: protein: recombinant; tags: N-terminal GST; dsDNA, one strand shown
Chain of CRX (O43186 whole entry): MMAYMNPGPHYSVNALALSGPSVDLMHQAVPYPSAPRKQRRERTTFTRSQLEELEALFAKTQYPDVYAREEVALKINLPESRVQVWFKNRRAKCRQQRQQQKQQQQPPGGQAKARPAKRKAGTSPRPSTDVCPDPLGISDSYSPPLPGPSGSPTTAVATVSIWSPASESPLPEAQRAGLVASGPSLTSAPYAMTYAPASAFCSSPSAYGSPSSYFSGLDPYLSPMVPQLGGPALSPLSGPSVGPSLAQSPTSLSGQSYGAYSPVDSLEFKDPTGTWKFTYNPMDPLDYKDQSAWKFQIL
How it was run: as §1

ETV1 = ETV1 (Homo sapiens, UniProt P50549 1-477); settings: protein: recombinant; tags: N-terminal GST; dsDNA, one strand shown
Chain of ETV1 (P50549 whole entry): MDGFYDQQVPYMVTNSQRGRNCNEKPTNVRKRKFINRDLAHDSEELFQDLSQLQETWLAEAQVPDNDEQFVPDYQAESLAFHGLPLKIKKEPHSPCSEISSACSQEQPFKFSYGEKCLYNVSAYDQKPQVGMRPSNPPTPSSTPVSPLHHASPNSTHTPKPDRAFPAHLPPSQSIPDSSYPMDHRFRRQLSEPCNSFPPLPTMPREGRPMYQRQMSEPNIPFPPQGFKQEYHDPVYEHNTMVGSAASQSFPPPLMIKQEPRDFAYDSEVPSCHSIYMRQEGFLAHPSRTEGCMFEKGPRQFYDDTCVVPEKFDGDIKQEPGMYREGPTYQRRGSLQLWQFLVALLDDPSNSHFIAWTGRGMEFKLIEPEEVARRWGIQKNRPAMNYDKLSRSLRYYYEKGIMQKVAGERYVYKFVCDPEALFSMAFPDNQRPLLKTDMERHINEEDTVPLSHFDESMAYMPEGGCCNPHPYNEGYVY
How it was run: as §1

CTATAG
binding signal (FLI1): 1.09 fold enrichment (6-mer frequency, TF over GST control) | binding signal (ELK1): 1.05 fold enrichment (6-mer frequency, TF over GST control) | binding signal (GABPA): 1.11 fold enrichment (6-mer frequency, TF over GST control) | binding signal (ERG): 1.01 fold enrichment (6-mer frequency, TF over GST control) | binding signal (ELF1): 1.09 fold enrichment (6-mer frequency, TF over GST control) | binding signal (EHF): 1.03 fold enrichment (6-mer frequency, TF over GST control) | binding signal (SPI1): 1.08 fold enrichment (6-mer frequency, TF over GST control) | binding signal (SPIB): 1.07 fold enrichment (6-mer frequency, TF over GST control) | binding signal (ELK3): 1.08 fold enrichment (6-mer frequency, TF over GST control) | binding signal (FEV): 1.04 fold enrichment (6-mer frequency, TF over GST control) | binding signal (ETV5): 1.1 fold enrichment (6-mer frequency, TF over GST control) | binding signal (HSF1): 1.03 fold enrichment (6-mer frequency, TF over GST control) | binding signal (ELF4): 1.02 fold enrichment (6-mer frequency, TF over GST control) | binding signal (ELK4): 1.14 fold enrichment (6-mer frequency, TF over GST control) | binding signal (ETV2): 1.27 fold enrichment (6-mer frequency, TF over GST control) | binding signal (ELF3): 1.04 fold enrichment (6-mer frequency, TF over GST control) | binding signal (CRX): 1.05 fold enrichment (6-mer frequency, TF over GST control) | binding signal (ETV1): 1.01 fold enrichment (6-mer frequency, TF over GST control)
